From the supplement of paper PMC10849652
Of roughly 8,800 targets only a part is listed; those with a hit were picked by preference. About 0.5% of all pairs of compound and target were hits.

Key:
Assay in all cases: log2 fold change, soluble protein after heating vs DMSO (PISA); higher = thermal stabilisation; K562 lysate, 10 uM; active = over 0.2 and 3.5 SD of the protein, either way, in both replicates (recomputed)
erlotinib = compound: C#Cc1cccc(Nc2ncnc3cc(OCCOC)c(OCCOC)cc23)c1 [erlotinib]
In short: (§1)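 K562 pellets were dounce-homogenised in PBS pH 7.4 containing 1 mM MgCl2, and the crude extract, at 1 mg/mL protein, was exposed to 10 μM compound for 30 min. Aliquots were heated for 3 min across 48°C-58°C, pooled, brought to 0.5% NP-40 at 4°C and spun at 21,000xg for 90 min, with the supernatant taken as soluble protein. TMTpro 16plex LC-MS/MS with equalised channel sums quantified that protein. Values are log-two fold changes in thermal stability relative to solvent controls, taken from duplicates.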

[1] = compound: C/C(=N\NC(=O)C1=CC(=CC=C1)S(=O)(=O)N2CCOCC2)/C3=C(C=CC(=C3)Cl)O
In short: as §1

[2] = compound: C1=CC(=CC=C1C2=NC3=C(N2)C=C(C=C3)C(=O)N)OC4=CC=C(C=C4)Cl
In short: as §1

[3] = compound: C1=CC2=C(C=CC(=C2)/C=C\3/C(=O)NC(=NCC4=CC=CS4)S3)N=C1
In short: as §1

[4] = compound: C1=CC2=NC=CN=C2C=C1/C=C/3\C(=O)NC(=O)S3
In short: as §1

[5] = compound: C1=CC=C(C=C1)C2=NC(=C(N2)C3=CC=NC=C3)C4=CC(=C(C=C4)Cl)O
In short: as §1

[6] = compound: C1=CC=C2C(=C1)C3=NNC4=CC=CC(=C43)C2=O
In short: as §1

[7] = compound: C1CCN(C1)C(=O)NC2=CC=CC(=C2)NC3=NC=C(C(=N3)NCCC4=CN=CN4)Br
In short: as §1

[8] = compound: C1CN(CCC1(CC2=CC=C(C=C2)Cl)N)C3=NC=NC4=C3C=CN4
In short: as §1

IRAK-1-4 Inhibitor I = compound: C1COCCN1CCN2C3=CC=CC=C3N=C2NC(=O)C4=CC(=CC=C4)[N+](=O)[O-] [IRAK-1-4 Inhibitor I]
In short: as §1

Measured: log2 fold change

PHKA2 (UniProt P46019)
inactive: erlotinib 0.048 | [1] -0.051 | [2] 0.032 | [3] 0.052 | [4] 0.044 | [5] -0.058 | [6] 0.012 | [7] 0.027 | [8] 0.033 | IRAK-1-4 Inhibitor I 0.03

PRKCB isoform 2 (UniProt P05771)
inactive: erlotinib 0.053 | [1] -0.191 | [2] 0.07 | [3] -0.043 | [4] -0.004 | [5] -0.064 | [6] -0.12 | [7] -0.149 | [8] 0.019 | IRAK-1-4 Inhibitor I -0.02

PHKA1 (UniProt P46020)
Chain of UniProt P46020 (P46020 whole entry, looked up): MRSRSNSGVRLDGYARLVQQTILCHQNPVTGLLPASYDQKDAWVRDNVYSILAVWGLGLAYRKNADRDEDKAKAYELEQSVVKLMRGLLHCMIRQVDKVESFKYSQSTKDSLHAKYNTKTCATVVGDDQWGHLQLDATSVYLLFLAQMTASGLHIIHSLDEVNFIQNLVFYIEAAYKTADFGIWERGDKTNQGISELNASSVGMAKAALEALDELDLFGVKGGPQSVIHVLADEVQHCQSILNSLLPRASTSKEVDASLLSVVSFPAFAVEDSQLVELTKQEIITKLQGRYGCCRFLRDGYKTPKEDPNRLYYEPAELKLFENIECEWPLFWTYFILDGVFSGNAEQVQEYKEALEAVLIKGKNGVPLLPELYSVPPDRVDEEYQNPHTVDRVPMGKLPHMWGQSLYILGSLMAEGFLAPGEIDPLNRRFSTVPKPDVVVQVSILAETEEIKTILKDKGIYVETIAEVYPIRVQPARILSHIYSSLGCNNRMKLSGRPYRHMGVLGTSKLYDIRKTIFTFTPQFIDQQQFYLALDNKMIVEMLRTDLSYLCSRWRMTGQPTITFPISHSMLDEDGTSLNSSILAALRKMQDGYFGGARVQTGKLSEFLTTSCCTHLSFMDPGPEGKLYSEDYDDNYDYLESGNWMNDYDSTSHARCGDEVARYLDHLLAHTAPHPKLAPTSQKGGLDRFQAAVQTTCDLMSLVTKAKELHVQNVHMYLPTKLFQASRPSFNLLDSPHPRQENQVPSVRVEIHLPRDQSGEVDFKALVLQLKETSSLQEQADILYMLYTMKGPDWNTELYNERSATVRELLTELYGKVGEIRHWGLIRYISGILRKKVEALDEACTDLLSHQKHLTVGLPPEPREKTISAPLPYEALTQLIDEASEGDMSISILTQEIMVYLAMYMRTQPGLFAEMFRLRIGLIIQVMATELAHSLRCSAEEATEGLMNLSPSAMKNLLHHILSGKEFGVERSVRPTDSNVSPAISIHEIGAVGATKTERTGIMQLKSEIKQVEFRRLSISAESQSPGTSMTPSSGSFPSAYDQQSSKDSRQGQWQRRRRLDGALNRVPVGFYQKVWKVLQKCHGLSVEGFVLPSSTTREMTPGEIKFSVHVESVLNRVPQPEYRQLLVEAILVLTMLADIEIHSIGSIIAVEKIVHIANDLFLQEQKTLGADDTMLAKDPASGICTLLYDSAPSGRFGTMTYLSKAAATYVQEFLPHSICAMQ
inactive: erlotinib -0.011 | [1] 0.003 | [2] -0.015 | [3] 0.063 | [4] 0.078 | [5] -0.027 | [6] 0.205 | [7] 0.05 | [8] 0.026 | IRAK-1-4 Inhibitor I 0.01

PDS5A (UniProt Q29RF7)
Chain of UniProt Q29RF7 (Q29RF7 whole entry, looked up): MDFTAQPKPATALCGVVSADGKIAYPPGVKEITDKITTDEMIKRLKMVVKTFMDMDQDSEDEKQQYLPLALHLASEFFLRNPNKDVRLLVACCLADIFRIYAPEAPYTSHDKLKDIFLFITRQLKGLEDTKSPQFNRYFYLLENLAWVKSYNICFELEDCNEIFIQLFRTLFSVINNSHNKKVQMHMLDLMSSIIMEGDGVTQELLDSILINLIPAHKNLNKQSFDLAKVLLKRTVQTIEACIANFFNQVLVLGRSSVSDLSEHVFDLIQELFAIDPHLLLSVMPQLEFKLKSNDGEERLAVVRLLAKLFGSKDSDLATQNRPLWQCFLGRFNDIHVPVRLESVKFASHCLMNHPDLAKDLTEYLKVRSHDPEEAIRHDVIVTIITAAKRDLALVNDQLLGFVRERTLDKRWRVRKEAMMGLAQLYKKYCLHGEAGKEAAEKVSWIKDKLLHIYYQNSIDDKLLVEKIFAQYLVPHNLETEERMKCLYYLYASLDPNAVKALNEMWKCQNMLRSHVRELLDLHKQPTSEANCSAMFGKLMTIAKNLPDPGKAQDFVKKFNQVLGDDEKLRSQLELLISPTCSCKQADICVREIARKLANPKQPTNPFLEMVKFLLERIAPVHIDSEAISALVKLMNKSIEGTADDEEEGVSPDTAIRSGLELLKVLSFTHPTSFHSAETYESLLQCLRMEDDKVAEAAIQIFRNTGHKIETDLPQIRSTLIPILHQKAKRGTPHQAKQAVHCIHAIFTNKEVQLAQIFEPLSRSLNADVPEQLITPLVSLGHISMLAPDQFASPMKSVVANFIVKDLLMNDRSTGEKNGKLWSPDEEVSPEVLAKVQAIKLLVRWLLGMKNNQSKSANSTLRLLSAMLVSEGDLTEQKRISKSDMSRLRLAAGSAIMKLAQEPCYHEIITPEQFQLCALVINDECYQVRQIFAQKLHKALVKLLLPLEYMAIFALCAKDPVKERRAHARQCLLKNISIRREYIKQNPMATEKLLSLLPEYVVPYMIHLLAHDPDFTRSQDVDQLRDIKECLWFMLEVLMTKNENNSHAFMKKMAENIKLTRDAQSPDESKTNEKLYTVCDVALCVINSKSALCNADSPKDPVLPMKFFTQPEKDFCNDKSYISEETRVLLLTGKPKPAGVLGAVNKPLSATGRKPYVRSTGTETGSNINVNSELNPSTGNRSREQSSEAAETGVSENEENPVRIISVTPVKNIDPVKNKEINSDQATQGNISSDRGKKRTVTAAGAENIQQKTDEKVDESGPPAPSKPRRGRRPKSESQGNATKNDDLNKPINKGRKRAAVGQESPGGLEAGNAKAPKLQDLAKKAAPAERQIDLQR
inactive: erlotinib 0.043 | [1] -0.015 | [2] -0.029 | [3] 0.052 | [4] 0.032 | [5] 0.012 | [6] -0.038 | [7] -0.005 | [8] 0.001 | IRAK-1-4 Inhibitor I -0.015

PTP4A1 (UniProt Q93096)
Chain of UniProt Q93096 (Q93096 whole entry, looked up): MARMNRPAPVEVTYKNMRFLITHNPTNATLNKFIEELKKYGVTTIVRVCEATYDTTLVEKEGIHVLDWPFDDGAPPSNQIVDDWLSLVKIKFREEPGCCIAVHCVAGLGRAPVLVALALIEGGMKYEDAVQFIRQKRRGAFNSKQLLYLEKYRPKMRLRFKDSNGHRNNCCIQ
inactive: erlotinib -0.005 | [1] 0.01 | [2] 0.014 | [3] -0.001 | [4] -0.013 | [5] -0.022 | [6] -0.086 | [7] 0.05 | [8] -0.066 | IRAK-1-4 Inhibitor I -0.014

PDXK (UniProt O00764)
inactive: erlotinib -0.003 | [1] 0.02 | [2] 0.103 | [3] -0.019 | [4] -0.02 | [5] -0.008 | [6] 0.021 | [7] 0.037 | [8] -0.012 | IRAK-1-4 Inhibitor I 0.018

PCF11 (UniProt O94913)
inactive: erlotinib 0.031 | [1] -0.063 | [2] 0.014 | [3] 0.008 | [4] -0.044 | [5] -0.025 | [6] -0.028 | [7] 0.005 | [8] 0.005 | IRAK-1-4 Inhibitor I -0.017

PPFIA2 (UniProt O75334)
inactive: erlotinib 0.019 | [1] -0.005 | [2] 0.02 | [3] -0.004 | [4] 0.065 | [5] 0.012 | [6] -0.006 | [7] 0.02 | [8] -0.074 | IRAK-1-4 Inhibitor I -0.022

PI4KA (UniProt P42356)
inactive: erlotinib 0.018 | [1] -0.014 | [2] -0.055 | [3] 0.035 | [4] 0.075 | [5] -0.028 | [6] -0.027 | [7] -0.021 | [8] 0.02 | IRAK-1-4 Inhibitor I -0.003

PIK3R1 (UniProt P27986)
active: [4] 0.348
inactive: erlotinib -0.027 | [1] -0.4 | [2] 0.008 | [3] 0.069 | [5] 0.076 | [6] 0.089 | [7] -0.015 | [8] 0 | IRAK-1-4 Inhibitor I 0.1

PFKFB3 isoform 4 (UniProt Q16875)
inactive: erlotinib -0.006 | [1] -0.021 | [2] 0.028 | [3] -0.033 | [4] 0.011 | [5] -0.034 | [6] -0.035 | [7] 0.032 | [8] 0.002 | IRAK-1-4 Inhibitor I 0.004

PTPN2 (UniProt P17706)
inactive: erlotinib 0.028 | [1] 0.119 | [2] -0.005 | [3] 0.006 | [4] 0.019 | [5] -0.045 | [6] -0.033 | [7] 0 | [8] 0.046 | IRAK-1-4 Inhibitor I -0.017

PCYT1B (UniProt Q9Y5K3)
inactive: erlotinib -0.016 | [1] 0.015 | [2] -0.006 | [3] 0.046 | [4] -0.03 | [5] 0.002 | [6] 0.044 | [7] -0.041 | [8] -0.032 | IRAK-1-4 Inhibitor I -0.023

PRPH isoform 2 (UniProt P41219)
inactive: erlotinib -0.007 | [1] 0.042 | [2] -0.025 | [3] -0.032 | [4] 0.066 | [5] -0.001 | [6] -0.114 | [7] 0.072 | [8] -0.005 | IRAK-1-4 Inhibitor I -0.011

POC5 (UniProt Q8NA72)
inactive: erlotinib -0.022 | [1] -0.083 | [2] -0.01 | [3] 0.069 | [4] -0.025 | [5] 0.039 | [6] -0.144 | [7] 0.045 | [8] 0.043 | IRAK-1-4 Inhibitor I 0.069

POLR2G (UniProt P62487)
inactive: erlotinib 0.02 | [1] 0.012 | [2] 0.044 | [3] -0.005 | [4] 0.029 | [5] 0.022 | [6] 0.036 | [7] -0.002 | [8] 0.02 | IRAK-1-4 Inhibitor I 0.03

POLR3E (UniProt Q9NVU0)
inactive: erlotinib 0.003 | [1] 0.003 | [2] -0.007 | [3] 0.017 | [4] 0.005 | [5] 0.006 | [6] -0.001 | [7] -0.03 | [8] -0.007 | IRAK-1-4 Inhibitor I -0.016

PRKCSH (UniProt K7ELL7)
inactive: erlotinib -0.01 | [1] -0.124 | [2] 0.004 | [3] -0.056 | [4] 0 | [5] -0.036 | [6] -0.061 | [7] -0.096 | [8] -0.038 | IRAK-1-4 Inhibitor I -0.039

POLD1 (UniProt P28340)
inactive: erlotinib 0.016 | [1] -0.05 | [2] 0.013 | [3] 0.008 | [4] -0.008 | [5] 0.015 | [6] -0.029 | [7] -0.006 | [8] 0.007 | IRAK-1-4 Inhibitor I -0.01

PDCD6IP (UniProt Q8WUM4)
inactive: erlotinib -0.016 | [1] 0.021 | [2] -0.036 | [3] 0 | [4] 0.108 | [5] 0.03 | [6] 0.013 | [7] 0.07 | [8] 0.012 | IRAK-1-4 Inhibitor I -0.094

PTPN7 isoform 3 (UniProt P35236)
inactive: erlotinib 0.032 | [1] -0.002 | [2] -0.028 | [3] -0.06 | [4] -0.026 | [5] -0.008 | [6] -0.03 | [7] 0.009 | [8] 0.045 | IRAK-1-4 Inhibitor I 0.021

PRKCD (UniProt Q05655)
inactive: erlotinib -0.041 | [1] 0.016 | [2] -0.035 | [3] -0.047 | [4] -0.01 | [5] 0.006 | [6] -0.023 | [7] -0.069 | [8] 0.019 | IRAK-1-4 Inhibitor I 0.013

PICALM (UniProt Q13492)
inactive: erlotinib -0.019 | [1] -0.035 | [2] 0.02 | [3] -0.021 | [4] 0.01 | [5] -0.06 | [6] -0.014 | [7] -0.016 | [8] 0.001 | IRAK-1-4 Inhibitor I 0.026

PPP2R5B (UniProt Q15173)
Chain of UniProt Q15173 (Q15173 whole entry, looked up): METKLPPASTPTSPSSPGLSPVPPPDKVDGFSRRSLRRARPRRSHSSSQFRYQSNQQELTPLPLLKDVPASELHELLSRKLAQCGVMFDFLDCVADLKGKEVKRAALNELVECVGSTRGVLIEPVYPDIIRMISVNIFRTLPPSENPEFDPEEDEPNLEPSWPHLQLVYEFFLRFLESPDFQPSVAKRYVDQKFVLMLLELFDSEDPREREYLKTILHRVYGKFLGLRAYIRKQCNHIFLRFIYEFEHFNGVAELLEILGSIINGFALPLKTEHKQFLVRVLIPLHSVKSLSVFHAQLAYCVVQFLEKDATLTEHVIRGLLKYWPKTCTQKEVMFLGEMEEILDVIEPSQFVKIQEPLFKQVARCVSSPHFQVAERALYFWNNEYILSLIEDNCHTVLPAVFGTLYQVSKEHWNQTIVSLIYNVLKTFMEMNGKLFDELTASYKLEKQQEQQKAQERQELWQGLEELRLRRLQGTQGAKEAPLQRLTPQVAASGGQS
inactive: erlotinib -0.026 | [1] 0.038 | [2] 0.056 | [3] -0.106 | [4] 0.123 | [5] 0 | [6] 0.052 | [7] -0.051 | [8] -0.042 | IRAK-1-4 Inhibitor I 0.016

PRKACB isoform 2 (UniProt P22694)
active: [7] 0.352 | [8] 0.354
inactive: erlotinib -0.033 | [1] -0.03 | [2] -0.03 | [3] 0.04 | [4] -0.028 | [5] -0.019 | [6] 0.129 | IRAK-1-4 Inhibitor I 0.009

PLXNB2 (UniProt O15031)
Chain of UniProt O15031 (O15031 whole entry, looked up): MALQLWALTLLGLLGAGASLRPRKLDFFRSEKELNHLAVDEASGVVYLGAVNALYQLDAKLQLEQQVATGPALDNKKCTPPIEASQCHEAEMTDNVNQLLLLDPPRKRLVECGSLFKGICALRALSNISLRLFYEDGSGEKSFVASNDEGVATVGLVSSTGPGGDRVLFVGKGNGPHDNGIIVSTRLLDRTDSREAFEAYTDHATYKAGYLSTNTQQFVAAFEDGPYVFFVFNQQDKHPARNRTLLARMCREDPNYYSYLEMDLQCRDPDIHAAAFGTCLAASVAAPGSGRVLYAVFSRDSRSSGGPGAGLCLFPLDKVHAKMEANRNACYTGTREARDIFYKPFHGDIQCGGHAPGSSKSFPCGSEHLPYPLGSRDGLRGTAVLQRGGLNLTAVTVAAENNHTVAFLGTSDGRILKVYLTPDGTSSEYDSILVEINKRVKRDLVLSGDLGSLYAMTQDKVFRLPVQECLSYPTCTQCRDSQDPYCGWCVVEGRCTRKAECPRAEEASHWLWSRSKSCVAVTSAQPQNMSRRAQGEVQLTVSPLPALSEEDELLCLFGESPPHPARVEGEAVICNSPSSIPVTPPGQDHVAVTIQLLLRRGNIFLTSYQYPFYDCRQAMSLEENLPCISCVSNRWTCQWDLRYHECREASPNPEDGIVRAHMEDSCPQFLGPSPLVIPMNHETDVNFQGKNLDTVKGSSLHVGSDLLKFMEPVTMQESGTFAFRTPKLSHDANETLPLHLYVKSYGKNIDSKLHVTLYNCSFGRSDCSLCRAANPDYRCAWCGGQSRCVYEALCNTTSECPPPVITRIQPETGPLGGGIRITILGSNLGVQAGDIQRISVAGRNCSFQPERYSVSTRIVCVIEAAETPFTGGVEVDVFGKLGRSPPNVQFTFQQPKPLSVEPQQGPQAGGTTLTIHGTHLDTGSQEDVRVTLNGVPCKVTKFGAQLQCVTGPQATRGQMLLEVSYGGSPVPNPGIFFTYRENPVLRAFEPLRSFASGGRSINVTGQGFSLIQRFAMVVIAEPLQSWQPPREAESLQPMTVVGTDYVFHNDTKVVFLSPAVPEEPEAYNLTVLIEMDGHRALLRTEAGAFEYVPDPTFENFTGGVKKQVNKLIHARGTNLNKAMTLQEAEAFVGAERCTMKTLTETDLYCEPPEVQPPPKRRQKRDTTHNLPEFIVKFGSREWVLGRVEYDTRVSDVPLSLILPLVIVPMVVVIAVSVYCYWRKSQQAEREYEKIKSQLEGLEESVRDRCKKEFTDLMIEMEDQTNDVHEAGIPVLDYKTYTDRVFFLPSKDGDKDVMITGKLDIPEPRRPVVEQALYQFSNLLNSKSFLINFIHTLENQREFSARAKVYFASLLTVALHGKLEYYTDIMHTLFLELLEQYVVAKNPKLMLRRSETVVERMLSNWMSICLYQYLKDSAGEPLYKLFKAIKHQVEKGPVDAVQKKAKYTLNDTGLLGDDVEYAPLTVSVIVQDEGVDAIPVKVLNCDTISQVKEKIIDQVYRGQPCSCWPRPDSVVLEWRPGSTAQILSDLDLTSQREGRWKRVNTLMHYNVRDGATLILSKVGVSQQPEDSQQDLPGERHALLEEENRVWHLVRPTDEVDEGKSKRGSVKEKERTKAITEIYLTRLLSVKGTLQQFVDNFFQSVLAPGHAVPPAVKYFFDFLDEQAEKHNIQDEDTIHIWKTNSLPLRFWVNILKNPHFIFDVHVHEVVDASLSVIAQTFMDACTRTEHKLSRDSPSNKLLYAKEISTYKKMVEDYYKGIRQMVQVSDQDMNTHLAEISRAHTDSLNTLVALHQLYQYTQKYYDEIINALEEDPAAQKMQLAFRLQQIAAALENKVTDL
inactive: erlotinib -0.014 | [1] -0.027 | [2] -0.013 | [3] -0.04 | [4] -0.037 | [5] 0.005 | [6] -0.018 | [7] -0.017 | [8] 0.049 | IRAK-1-4 Inhibitor I 0.004

POLR2B (UniProt P30876)
inactive: erlotinib 0.031 | [1] 0.019 | [2] -0.014 | [3] 0.012 | [4] -0.016 | [5] -0.008 | [6] -0.024 | [7] 0.002 | [8] -0.004 | IRAK-1-4 Inhibitor I -0.007

PXMP4 (UniProt Q9Y6I8)
inactive: erlotinib 0.024 | [1] 0.068 | [2] 0.084 | [3] -0.053 | [4] 0.013 | [5] 0.053 | [6] -0.038 | [7] 0.043 | [8] 0.022 | IRAK-1-4 Inhibitor I 0.016

POLB (UniProt P06746)
inactive: erlotinib 0.012 | [1] 0.009 | [2] 0.075 | [3] 0.069 | [4] -0.022 | [5] 0.019 | [6] -0.061 | [7] -0.019 | [8] 0.026 | IRAK-1-4 Inhibitor I -0.062

POMP (UniProt Q9Y244)
inactive: erlotinib 0.058 | [1] -0.022 | [2] -0.001 | [3] 0.05 | [4] -0.003 | [5] -0.024 | [6] -0.08 | [7] -0.099 | [8] 0.048 | IRAK-1-4 Inhibitor I -0.023
